Of roughly 8,800 targets only a part is listed; those with a hit were picked by preference. About 0.5% of all pairs of compound and target were hits. A number with no mark means an inactive call.
Legend:
Assay in all cases: log2 fold change, soluble protein after heating vs DMSO (PISA); higher = thermal stabilisation; K562 lysate, 10 uM; active = over 0.2 and 3.5 SD of the protein, either way, in both replicates (recomputed)
[1] = compound: CCCS(=O)(=O)Nc1ccc(F)c(C(=O)c2c[nH]c3ncc(-c4ccc(Cl)cc4)cc23)c1F [vemurafenib]
In short: (§1)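 To prepare the extract, K562 pellets were dounce-homogenised in PBS pH 7.4 with 1 mM MgCl2, giving crude material at 1 mg/mL protein. This was treated with 10 μM compound for 30 min, then heated in aliquots for 3 min over 48°C-58°C before pooling and addition of NP-40 to 0.5% at 4°C. Centrifugation at 21,000xg for 90 min left soluble protein in the supernatant, which TMTpro 16plex LC-MS/MS quantified with equalised channel sums. Results are log-two fold changes in thermal stability compared with solvent controls, from duplicates.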

[2] = compound: CCCS(=O)(=O)Nc1ccc(F)c(C(=O)c2c[nH]c3ncc(Cl)cc23)c1F
In short: as §1

[3] = compound: CCN(CCCOc1ccc2c(Nc3cc(CC(=O)Nc4cccc(F)c4)[nH]n3)ncnc2c1)CCOP(=O)(O)O [barasertib]
In short: as §1

[4] = compound: CC[C@@H]1C(=O)N(C)c2cnc(Nc3ccc(C(=O)NC4CCN(C)CC4)cc3OC)nc2N1C1CCCC1
In short: as §1

[5] = compound: CC[C@@H]1C(=O)N(C)c2cnc(Nc3ccc(C(=O)N[C@H]4CC[C@H](N5CCN(CC6CC6)CC5)CC4)cc3OC)nc2N1C(C)C [volasertib]
In short: as §1

[6] = compound: CCn1c(C(=O)N(C2CC2)C2CC2)cc2c3c(ncn3C)c(Nc3cc(C)n(C)n3)nc21
In short: as §1

[7] = compound: CCn1cc(-c2ccnc3[nH]c(-c4cccc(CN(C)C)c4)cc23)c(-c2ccc(NC(=O)N(C)C)cc2)n1
In short: as §1

[8] = compound: CN1CCC(CNc2ccc3ncc(-c4cccc(OC(F)(F)F)c4)n3n2)CC1
In short: as §1

[9] = compound: CN1CCN(CCOc2cc(OC3CCOCC3)c3c(Nc4c(Cl)ccc5c4OCO5)ncnc3c2)CC1 [saracatinib]
In short: as §1

[10] = compound: CN1CCN(c2nc(C3=C(c4c[nH]c5ccccc45)C(=O)NC3=O)c3ccccc3n2)CC1 [sotrastaurin]
In short: as §1

Chain of UniProt Q8N8N7 (Q8N8N7 whole entry, looked up): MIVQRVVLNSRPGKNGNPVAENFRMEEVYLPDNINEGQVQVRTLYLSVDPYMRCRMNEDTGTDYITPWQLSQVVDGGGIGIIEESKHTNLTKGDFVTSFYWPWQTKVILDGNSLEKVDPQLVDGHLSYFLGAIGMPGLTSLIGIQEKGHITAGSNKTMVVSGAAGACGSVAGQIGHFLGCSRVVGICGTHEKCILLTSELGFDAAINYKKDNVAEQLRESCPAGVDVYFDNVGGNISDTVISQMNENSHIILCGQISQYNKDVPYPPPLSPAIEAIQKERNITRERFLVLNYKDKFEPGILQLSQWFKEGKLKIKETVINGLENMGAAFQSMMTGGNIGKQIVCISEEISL
Chain of UniProt Q9Y446 (Q9Y446 whole entry, looked up): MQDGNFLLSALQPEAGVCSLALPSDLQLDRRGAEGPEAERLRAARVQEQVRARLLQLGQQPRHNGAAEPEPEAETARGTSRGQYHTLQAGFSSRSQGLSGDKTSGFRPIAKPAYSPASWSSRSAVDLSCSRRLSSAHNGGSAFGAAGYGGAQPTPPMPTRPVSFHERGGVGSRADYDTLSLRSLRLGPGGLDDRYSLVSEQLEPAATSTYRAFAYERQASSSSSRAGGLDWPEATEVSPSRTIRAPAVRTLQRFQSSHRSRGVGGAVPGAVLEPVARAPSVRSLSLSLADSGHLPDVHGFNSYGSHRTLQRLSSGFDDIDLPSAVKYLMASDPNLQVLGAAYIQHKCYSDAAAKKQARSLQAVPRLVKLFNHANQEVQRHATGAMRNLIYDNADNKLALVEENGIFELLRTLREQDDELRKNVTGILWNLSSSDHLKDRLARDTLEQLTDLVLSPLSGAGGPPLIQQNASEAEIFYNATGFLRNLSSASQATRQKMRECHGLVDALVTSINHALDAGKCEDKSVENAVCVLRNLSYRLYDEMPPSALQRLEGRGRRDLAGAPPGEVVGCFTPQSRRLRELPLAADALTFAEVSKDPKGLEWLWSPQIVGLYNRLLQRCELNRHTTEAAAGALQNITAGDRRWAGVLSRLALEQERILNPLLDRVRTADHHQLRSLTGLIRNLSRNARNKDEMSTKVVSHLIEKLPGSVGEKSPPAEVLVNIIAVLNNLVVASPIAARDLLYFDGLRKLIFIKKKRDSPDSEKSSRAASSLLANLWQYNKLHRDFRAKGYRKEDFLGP
Chain of UniProt Q9UBF8 (Q9UBF8 whole entry, looked up): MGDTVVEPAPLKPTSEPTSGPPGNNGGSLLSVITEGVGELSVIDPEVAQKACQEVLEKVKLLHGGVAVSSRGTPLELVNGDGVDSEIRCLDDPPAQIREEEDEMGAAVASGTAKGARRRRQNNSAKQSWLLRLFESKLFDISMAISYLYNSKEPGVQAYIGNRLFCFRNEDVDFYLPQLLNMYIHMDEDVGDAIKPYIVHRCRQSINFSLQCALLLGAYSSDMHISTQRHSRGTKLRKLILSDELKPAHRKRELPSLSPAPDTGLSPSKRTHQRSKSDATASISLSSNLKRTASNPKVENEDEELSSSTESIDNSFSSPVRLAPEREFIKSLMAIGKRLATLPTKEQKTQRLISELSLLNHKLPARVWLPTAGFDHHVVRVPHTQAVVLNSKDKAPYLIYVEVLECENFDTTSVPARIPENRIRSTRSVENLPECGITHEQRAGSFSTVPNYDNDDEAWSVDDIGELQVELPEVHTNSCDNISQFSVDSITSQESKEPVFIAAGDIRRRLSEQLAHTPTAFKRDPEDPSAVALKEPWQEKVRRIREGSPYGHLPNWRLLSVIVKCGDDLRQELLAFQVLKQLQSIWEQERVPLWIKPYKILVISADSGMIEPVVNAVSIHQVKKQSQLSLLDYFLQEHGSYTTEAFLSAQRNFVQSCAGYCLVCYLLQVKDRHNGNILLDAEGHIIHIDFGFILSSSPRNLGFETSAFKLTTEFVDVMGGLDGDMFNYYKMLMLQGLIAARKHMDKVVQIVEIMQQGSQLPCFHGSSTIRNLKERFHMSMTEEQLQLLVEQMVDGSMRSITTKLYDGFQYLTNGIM
Chain of UniProt P28065 (P28065 whole entry, looked up): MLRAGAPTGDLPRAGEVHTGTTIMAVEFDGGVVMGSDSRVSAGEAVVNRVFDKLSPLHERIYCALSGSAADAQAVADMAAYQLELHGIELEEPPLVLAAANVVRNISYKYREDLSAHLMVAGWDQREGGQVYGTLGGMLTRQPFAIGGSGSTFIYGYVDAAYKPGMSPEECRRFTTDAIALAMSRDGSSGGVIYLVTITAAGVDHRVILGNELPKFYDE
Chain of UniProt P23219 (P23219 whole entry, looked up): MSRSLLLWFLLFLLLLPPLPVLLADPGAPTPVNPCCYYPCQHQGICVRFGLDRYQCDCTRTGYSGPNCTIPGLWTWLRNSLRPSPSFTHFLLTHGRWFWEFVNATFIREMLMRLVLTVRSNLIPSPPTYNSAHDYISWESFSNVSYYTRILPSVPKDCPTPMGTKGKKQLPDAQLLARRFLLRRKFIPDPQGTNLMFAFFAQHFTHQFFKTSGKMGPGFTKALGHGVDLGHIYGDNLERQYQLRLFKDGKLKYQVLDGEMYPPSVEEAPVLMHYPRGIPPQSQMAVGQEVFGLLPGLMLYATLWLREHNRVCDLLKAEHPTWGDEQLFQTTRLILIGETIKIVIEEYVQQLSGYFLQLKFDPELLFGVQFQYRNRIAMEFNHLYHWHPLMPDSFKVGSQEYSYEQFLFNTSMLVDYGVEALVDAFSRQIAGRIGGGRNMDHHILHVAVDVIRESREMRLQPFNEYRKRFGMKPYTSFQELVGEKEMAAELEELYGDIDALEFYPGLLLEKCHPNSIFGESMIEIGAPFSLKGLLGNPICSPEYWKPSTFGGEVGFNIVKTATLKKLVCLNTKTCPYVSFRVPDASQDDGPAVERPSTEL
Chain of UniProt Q9Y5K3 (Q9Y5K3 whole entry, looked up): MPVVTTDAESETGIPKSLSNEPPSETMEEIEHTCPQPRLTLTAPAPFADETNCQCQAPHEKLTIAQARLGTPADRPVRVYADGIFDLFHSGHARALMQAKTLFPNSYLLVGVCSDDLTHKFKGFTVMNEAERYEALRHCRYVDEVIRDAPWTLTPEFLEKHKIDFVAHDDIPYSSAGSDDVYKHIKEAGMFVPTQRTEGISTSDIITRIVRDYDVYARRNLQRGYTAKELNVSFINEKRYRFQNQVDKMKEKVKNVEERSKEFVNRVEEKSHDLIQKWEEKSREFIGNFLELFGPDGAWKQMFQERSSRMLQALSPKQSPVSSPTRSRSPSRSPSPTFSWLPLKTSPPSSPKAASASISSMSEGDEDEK
Chain of UniProt Q8TEQ8 (Q8TEQ8 whole entry, looked up): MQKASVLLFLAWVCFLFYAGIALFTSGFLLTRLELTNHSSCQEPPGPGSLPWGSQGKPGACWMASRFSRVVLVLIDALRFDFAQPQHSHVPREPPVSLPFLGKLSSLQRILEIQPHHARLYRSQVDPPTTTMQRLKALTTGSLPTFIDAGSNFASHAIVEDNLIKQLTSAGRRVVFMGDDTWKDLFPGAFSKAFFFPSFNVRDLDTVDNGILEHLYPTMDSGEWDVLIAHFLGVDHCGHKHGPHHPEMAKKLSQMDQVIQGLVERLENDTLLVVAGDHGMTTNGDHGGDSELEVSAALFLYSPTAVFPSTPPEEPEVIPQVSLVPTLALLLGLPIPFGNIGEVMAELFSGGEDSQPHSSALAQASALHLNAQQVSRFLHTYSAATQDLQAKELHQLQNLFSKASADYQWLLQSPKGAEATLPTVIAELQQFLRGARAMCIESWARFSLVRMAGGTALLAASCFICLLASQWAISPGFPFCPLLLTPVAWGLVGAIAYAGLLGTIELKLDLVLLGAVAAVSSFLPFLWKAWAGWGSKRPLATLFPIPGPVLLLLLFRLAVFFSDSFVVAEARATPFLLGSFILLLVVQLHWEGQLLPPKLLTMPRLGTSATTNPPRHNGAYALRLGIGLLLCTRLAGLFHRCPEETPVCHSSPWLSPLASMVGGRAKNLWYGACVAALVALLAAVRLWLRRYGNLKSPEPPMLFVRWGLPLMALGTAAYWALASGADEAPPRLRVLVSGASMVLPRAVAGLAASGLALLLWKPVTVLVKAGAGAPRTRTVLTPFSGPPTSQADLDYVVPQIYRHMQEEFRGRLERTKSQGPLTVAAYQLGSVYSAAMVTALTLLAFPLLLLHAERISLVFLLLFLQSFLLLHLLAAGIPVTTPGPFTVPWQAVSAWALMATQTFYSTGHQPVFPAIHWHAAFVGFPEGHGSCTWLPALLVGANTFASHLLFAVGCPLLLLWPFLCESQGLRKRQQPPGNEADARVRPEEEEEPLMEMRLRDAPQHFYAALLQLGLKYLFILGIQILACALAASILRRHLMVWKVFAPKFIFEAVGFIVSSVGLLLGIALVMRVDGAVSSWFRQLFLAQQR
Chain of UniProt Q8TAE6 (Q8TAE6 whole entry, looked up): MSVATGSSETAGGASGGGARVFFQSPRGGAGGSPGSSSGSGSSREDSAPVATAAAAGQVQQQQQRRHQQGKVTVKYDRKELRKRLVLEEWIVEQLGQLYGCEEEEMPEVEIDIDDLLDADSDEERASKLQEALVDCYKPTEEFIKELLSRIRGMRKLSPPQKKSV
Chain of UniProt Q9BTU6 (Q9BTU6 whole entry, looked up): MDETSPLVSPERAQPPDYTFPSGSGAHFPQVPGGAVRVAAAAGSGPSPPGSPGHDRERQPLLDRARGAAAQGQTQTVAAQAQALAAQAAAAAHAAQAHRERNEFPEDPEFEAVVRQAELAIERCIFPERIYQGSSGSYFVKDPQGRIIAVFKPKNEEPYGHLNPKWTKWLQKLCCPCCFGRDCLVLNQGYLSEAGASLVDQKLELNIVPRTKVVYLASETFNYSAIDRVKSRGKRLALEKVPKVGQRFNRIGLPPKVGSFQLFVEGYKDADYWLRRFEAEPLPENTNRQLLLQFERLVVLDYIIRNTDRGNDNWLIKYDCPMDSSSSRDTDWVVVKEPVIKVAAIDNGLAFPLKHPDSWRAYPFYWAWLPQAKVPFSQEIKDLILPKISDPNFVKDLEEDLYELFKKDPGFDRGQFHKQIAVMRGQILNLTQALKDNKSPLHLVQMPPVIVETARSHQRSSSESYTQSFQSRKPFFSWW

| Target | log2 fold change [1] | log2 fold change [2] | log2 fold change [3] | log2 fold change [4] | log2 fold change [5] | log2 fold change [6] | log2 fold change [7] | log2 fold change [8] | log2 fold change [9] | log2 fold change [10] |
| --- | --- | --- | --- | --- | --- | --- | --- | --- | --- | --- |
| PSMB9 (UniProt P28065) | -0.105 | 0.037 | 0.158 | 0.335 (active) | 0.028 | -0.06 | -0.165 | 0.027 | 0.037 | 0.018 |
| PHKG2 (UniProt P15735) | -0.074 | -0.055 | 0.126 | 0.074 | 0.073 | -0.007 | -0.103 | 0.045 | 0.062 | -0.054 |
| PTGR2 (UniProt Q8N8N7) | -0.029 | 0.04 | -0.022 | 0.056 | -0.039 | 0.069 | 0.012 | 0.092 | -0.021 | 0.1 |
| PLEKHA5 isoform 6 (UniProt Q9HAU0) | 0.003 | -0.003 | 0.043 | -0.005 | 0.003 | 0.026 | -0.117 | -0.088 | 0.027 | 0.02 |
| PSTPIP2 (UniProt Q9H939) | 0.022 | 0.018 | 0.01 | -0.029 | -0.037 | -0.007 | 0.063 | -0.09 | 0.032 | 0 |
| PPIL2 (UniProt Q13356) | 0.012 | 0.015 | 0.035 | -0.013 | -0.06 | 0 | -0.023 | 0.016 | -0.032 | 0.024 |
| PI4KB (UniProt Q9UBF8) | 0.222 (active) | 0.011 | -0.051 | 0.049 | -0.026 | -0.016 | -0.038 | 0.134 | -0.006 | 0.012 |
| PUM1 isoform 3 (UniProt Q14671) | -0.07 | 0.013 | 0.068 | 0.031 | -0.063 | 0.03 | 0.045 | -0.084 | 0.039 | 0.016 |
| PTGS1 isoform 6 (UniProt P23219) | 0.058 | 0.076 | 0.039 | 0.005 | -0.022 | -0.012 | -0.279 (active) | 0.134 | -0.033 | 0.065 |
| PIK3CB (UniProt P42338) | -0.079 | 0.001 | 0.011 | 0.314 | -0.025 | -0.07 | -0.02 | 0.427 | -0.03 | 0.158 |
| PDCD6IP (UniProt Q8WUM4) | -0.003 | 0.015 | 0.083 | -0.061 | 0.006 | 0.013 | -0.073 | -0.035 | -0.068 | -0.139 |
| PIP4K2A (UniProt P48426) | 0 | -0.009 | -0.051 | 0.31 (active) | 0.087 | 0.073 | -0.035 | 0.155 | 0.036 | 0.02 |
| PRKCB isoform 2 (UniProt P05771) | 0.045 | -0.024 | -0.017 | -0.01 | -0.062 | 0.002 | 0.073 | -0.077 | -0.023 | 0.505 (active) |
| PPP1R14C (UniProt Q8TAE6) | -0.183 | 0.008 | 0.002 | -0.084 | 0.037 | 0.072 | -0.217 | 0.017 | -0.022 | – |
| PRIM2 (UniProt P49643) | 0.025 | 0.04 | -0.005 | -0.034 | -0.048 | 0.019 | -0.027 | -0.046 | -0.03 | 0.02 |
| PCYT1B (UniProt Q9Y5K3) | 0.013 | 0.011 | 0.012 | 0.046 | 0.017 | 0.008 | -0.094 | 0.063 | 0.012 | -0.002 |
| PRKACB isoform 2 (UniProt P22694) | -0.077 | -0.016 | 0.013 | -0.021 | -0.01 | -0.072 | -0.021 | 0.125 | 0.012 | 0.175 |
| POLD3 (UniProt Q15054) | 0.003 | -0.005 | 0.004 | -0.014 | -0.045 | -0.013 | 0.009 | -0.03 | 0.028 | -0.01 |
| PKP3 isoform 2 (UniProt Q9Y446) | -0.087 | 0.05 | -0.01 | 0.061 | -0.005 | 0.05 | 0.027 | -0.088 | -0.037 | 0.001 |
| PI4K2A (UniProt Q9BTU6) | -0.025 | 0.037 | 0.041 | -0.009 | -0.027 | 0.004 | 0.019 | 0.042 | -0.037 | 0.102 |
| PIGO (UniProt Q8TEQ8) | -0.112 | 0.109 | 0.064 | 0.013 | -0.069 | -0.081 | -0.029 | -0.043 | -0.013 | -0.499 (active) |
| POMP (UniProt Q9Y244) | -0.022 | 0.001 | -0.034 | 0.039 | -0.007 | -0.028 | 0.065 | -0.061 | 0.056 | -0.064 |
| PCBP2 (UniProt H3BRU6) | 0.13 | -0.031 | -0.115 | 0.085 | 0.036 | -0.082 | -0.041 | 0.047 | 0.1 | 0.179 |
| PCF11 (UniProt O94913) | 0.042 | 0.012 | 0.015 | 0.02 | -0.029 | -0.045 | 0.081 | -0.018 | -0.003 | 0.006 |
| PIK3C3 (UniProt Q8NEB9) | 0.032 | 0.019 | -0.012 | 0.098 | -0.025 | -0.075 | -0.226 | 0.121 | 0.008 | 0.007 |
| PGPEP1 (UniProt Q9NXJ5) | 0.021 | 0.022 | -0.036 | -0.091 | -0.027 | 0.036 | -0.096 | 0.03 | 0 | -0.056 |
| PHKA1 (UniProt P46020) | -0.021 | 0.009 | 0.089 | 0.044 | -0.074 | 0.074 | -0.067 | 0.079 | -0.009 | -0.019 |
| PPP2R5C isoform 4 (UniProt Q13362) | 0.029 | 0.02 | -0.001 | 0.018 | -0.002 | 0.022 | -0.02 | -0.038 | 0.017 | -0.036 |
| POLB (UniProt P06746) | -0.013 | 0.003 | -0.029 | -0.013 | -0.025 | 0.032 | -0.015 | -0.07 | 0.033 | 0.048 |
| PFDN2 (UniProt Q9UHV9) | -0.049 | 0 | 0.064 | -0.022 | 0.029 | 0.082 | 0.471 (active) | -0.049 | 0.009 | 0.039 |

— the supplement of paper PMC10849652
